This is an account of results in PubChem BioAssay (EPA / NIEHS).

Common to all, as to details: mRNA level, 48 h; actives raise or lower the signal
Read-out in test [1]: ABC Transporter (ABCC2), ABCC2 (gene 1244)
The test can be described thus: LTEA_HepaRG_ABCC2: Life Technologies and Expression Analysis (LTEA) Assay for ABC Transporter (ABCC2) using HepaRG (AID 2283464). In short, it runs like this:
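Endpoint is ABCC2 transcript level from qRT-PCR, normalized to three housekeeping genes and fitted bidirectionally relative to DMSO. Human HepaRG cells received test chemical for 48 h at up to 100 uM (8 points, half-log steps, 0.5% DMSO), duplicate wells.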

Read-out in test [2]: Broad substrate specificity ATP-binding cassette transporter ABCG2 (Homo sapiens) (UniProt Q9UNQ0)
The test can be described thus: LTEA_HepaRG_ABCG2: Life Technologies and Expression Analysis (LTEA) Assay for ABC Transporter (ABCG2) using HepaRG (AID 2283465). In short, it runs like this:
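HepaRG, 48 h exposure, 8-pt half-log series from 100 uM, 0.5% DMSO vehicle, duplicates. Readout: ABCG2 transcript by qRT-PCR (Fluidigm array), housekeeping-normalized; bidirectional curve fit relative to DMSO baseline.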

Read-out in test [3]: ATP-citrate lyase (ACLY), ACLY (gene 47)
Kind of test: LTEA_HepaRG_ACLY: Life Technologies and Expression Analysis (LTEA) Assay for ATP-citrate lyase (ACLY) using HepaRG (AID 2283466). An outline of the steps: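 qRT-PCR readout of ACLY transcript after 48 h chemical treatment of HepaRG cells; expression normalized to three housekeeping genes. Eight-point half-log series, highest 100 uM, 0.5% DMSO vehicle. Gain or loss fitted against DMSO baseline.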

Read-out in test [4]: Peroxisomal acyl-coenzyme A oxidase 1 (ACOX1) gene, ACOX1 (gene 51)
The test can be described thus: LTEA_HepaRG_ACOX1: Life Technologies and Expression Analysis (LTEA) Assay for Peroxisomal acyl-coenzyme A oxidase 1 (ACOX1) gene using HepaRG (AID 2283467). An outline of the steps: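 HepaRG, 48 h chemical exposure, 8-pt half-log series from 100 uM top, 0.5% DMSO vehicle, duplicates. Readout: ACOX1 mRNA by Fluidigm qRT-PCR, housekeeping-normalized; bidirectional fit vs DMSO baseline.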

Read-out in test [5]: Alkaline Phosphatase, Placental (ALPP) gene, ALPP (gene 250)
The test can be described thus: LTEA_HepaRG_ALPP: Life Technologies and Expression Analysis (LTEA) Assay for Alkaline Phosphatase, Placental (ALPP) gene using HepaRG (AID 2283468). An outline of the steps:
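ALPP transcript level, measured by qRT-PCR and normalized to three housekeeping genes (ACTB, GAPDH, POLR2A), after 48 h dosing of differentiated HepaRG in serum-free induction medium. Top concentration 100 uM with half-log dilutions (8 points, 0.5% DMSO, duplicates); bidirectional fitting relative to DMSO.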

Read-out in test [6]: Bcl-2 (BAX) gene, BAX (gene 581)
Kind of test: LTEA_HepaRG_BAX: Life Technologies and Expression Analysis (LTEA) Assay for Bcl-2 (BAX) gene using HepaRG (AID 2283470). In short, it runs like this:
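qRT-PCR read-out of BAX mRNA, normalized to three housekeeping genes, after 48 h chemical exposure of human HepaRG cells in serum-free induction medium; eight-point half-log series, top 100 uM, 0.5% DMSO vehicle; bidirectional fit versus DMSO.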

Read-out in test [7]: adenosine kinase (ADK) gene, ADK (gene 132)
Kind of test: LTEA_HepaRG_ADK: Life Technologies and Expression Analysis (LTEA) Assay for adenosine kinase (ADK) gene using HepaRG (AID 2283471). An outline of the steps: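 Following 48 h exposure of HepaRG cells in 0.5% DMSO (top concentration 100 uM, duplicate wells), ADK mRNA induction or suppression was measured by qRT-PCR, normalised to ACTB/GAPDH/POLR2A, and fitted bidirectionally relative to vehicle.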

Read-out in test [8]: Alpha-fetoprotein (AFP) gene, AFP (gene 174)
Kind of test: LTEA_HepaRG_AFP: Life Technologies and Expression Analysis (LTEA) Assay for Alpha-fetoprotein (AFP) gene using HepaRG (AID 2283472). In short, it runs like this:
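qRT-PCR (Fluidigm TaqMan) readout of AFP transcript, normalized to three housekeeping genes, fitted bidirectionally against 0.5% DMSO baseline. HepaRG cells received chemicals for 48 h in serum-free induction medium, top concentration 100 uM, half-log steps.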

Read-out in a further test: BCL2L11 (gene 10018)
Kind of test: LTEA_HepaRG_BCL2L11: Life Technologies and Expression Analysis (LTEA) Assay for Bcl-2 (BCL2L11) gene using HepaRG (AID 2283473). In short, it runs like this:
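BCL2L11 transcript levels are measured by Fluidigm qRT-PCR, normalized to three housekeeping genes. HepaRG cultures were plated 48 h, then treated 48 h with test chemical (top 100 uM, half-log, 0.5% DMSO vehicle); curves were fitted bidirectionally against DMSO.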

Read-out in test [9]: Apolipoprotein A-V (APOA5) gene, APOA5 (gene 116519)
Kind of test: LTEA_HepaRG_APOA5: Life Technologies and Expression Analysis (LTEA) Assay for Apolipoprotein A-V (APOA5) gene using HepaRG (AID 2283474). In short, it runs like this: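 APOA5 transcript levels were quantified by qRT-PCR, normalized to three housekeeping genes, after 48 h chemical treatment of HepaRG cells (8 points, 100 uM maximum, half-log steps, 0.5% DMSO). Curves fitted in both directions against vehicle.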

Read-out in test [10]: Apoptosis regulator Bcl-2 (Homo sapiens) (UniProt P10415)
Kind of test: LTEA_HepaRG_BCL2: Life Technologies and Expression Analysis (LTEA) Assay for Bcl-2 gene using HepaRG (AID 2283475). In short, it runs like this:
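qRT-PCR read-out (Fluidigm TaqMan) of BCL2 transcript, normalised to three housekeeping genes, after 48 h chemical exposure of HepaRG cells; 8-point half-log series, top 100 uM, 0.5% DMSO vehicle. Gain or loss of signal fitted relative to DMSO baseline.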

Read-out in test [11]: Bcl-2 (BID) gene, BID (gene 637)
Kind of test: LTEA_HepaRG_BID: Life Technologies and Expression Analysis (LTEA) Assay for Bcl-2 (BID) gene using HepaRG (AID 2283476). In short, it runs like this:
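HepaRG, 48 h exposure, 8-pt half-log series, top 100 uM, 0.5% DMSO vehicle, duplicates. Readout: BID mRNA by TaqMan qRT-PCR; housekeeping-normalized; bidirectional curve fit vs DMSO baseline.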

Read-out in another test: Caspase-3 (Homo sapiens) (UniProt P42574)
Kind of test: LTEA_HepaRG_CASP3: Life Technologies and Expression Analysis (LTEA) Assay for cysteine-aspartic acid protease (CASP3) using HepaRG (AID 2283477). In short, it runs like this:
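Expression of CASP3 was quantified by TaqMan qRT-PCR against three housekeeping genes (ACTB, GAPDH, POLR2A), bidirectionally versus 0.5% DMSO. HepaRG cultures received compounds in duplicate, top 100 uM with half-log steps, for 48 h in serum-free induction medium.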

Read-out in test [12]: Cytochrome P450 (CYP24A1), CYP24A1 (gene 1591)
The test can be described thus: LTEA_HepaRG_CYP24A1: Life Technologies and Expression Analysis (LTEA) Assay for Cytochrome P450 (CYP24A1) using HepaRG (AID 2283478). In short, it runs like this:
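mRNA of CYP24A1 quantified by TaqMan qRT-PCR (ACTB/GAPDH/POLR2A normalization) after 48 h chemical exposure of HepaRG cells, top concentration 100 uM, half-log steps, 0.5% DMSO vehicle, duplicates. Curves fitted bidirectionally against DMSO baseline.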

Read-out in test [13]: Cytochrome P450 (CYP1A2), CYP1A2 (gene 1544)
Kind of test: LTEA_HepaRG_CYP1A2: Life Technologies and Expression Analysis (LTEA) Assay for Cytochrome P450 (CYP1A2) using HepaRG (AID 2283479). In short, it runs like this:
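CYP1A2 transcript measured by TaqMan qRT-PCR against three housekeeping genes after 48-hour chemical exposure of HepaRG cells. Eight-point half-log series topping at 100 uM in 0.5% DMSO, duplicates; gain or loss fitted relative to vehicle.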

Read-out in test [14]: cysteine-aspartic acid protease (CASP8), CASP8 (gene 841)
The test can be described thus: LTEA_HepaRG_CASP8: Life Technologies and Expression Analysis (LTEA) Assay for cysteine-aspartic acid protease (CASP8) using HepaRG (AID 2283480). In short, it runs like this:
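qRT-PCR readout of CASP8 mRNA, normalized to three housekeeping genes, after 48 h chemical exposure of HepaRG cells; 8-point half-log series, top 100 uM, 0.5% DMSO vehicle. Bidirectional curve fitting against DMSO baseline.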

Read-out in test [15]: Cytochrome P450 (CYP2B6), CYP2B6 (gene 1555)
The test can be described thus: LTEA_HepaRG_CYP2B6: Life Technologies and Expression Analysis (LTEA) Assay for Cytochrome P450 (CYP2B6) using HepaRG (AID 2283481). In short, it runs like this: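 CYP2B6 transcript level quantified by qRT-PCR against three housekeeping genes, fitted bidirectionally relative to DMSO. HepaRG cultures received chemicals for 48 h, 8-point half-log series from 100 uM in 0.5% DMSO, duplicate wells, serum-free induction medium.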

Read-out in test [16]: Cytochrome P450 2C19 (Homo sapiens) (UniProt P33261)
The test can be described thus: LTEA_HepaRG_CYP2C19: Life Technologies and Expression Analysis (LTEA) Assay for CYP2C19 using HepaRG (AID 2283482). An outline of the steps:
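CYP2C19 transcript levels by qRT-PCR, normalized to three housekeeping genes, in HepaRG cells after 48 h chemical exposure. Eight-point half-log series topping at 100 uM, 0.5% DMSO vehicle. Increases and decreases both fitted against DMSO.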

Read-out in a further test: CYP2C8 (gene 1558)
Kind of test: LTEA_HepaRG_CYP2C8: Life Technologies and Expression Analysis (LTEA) Assay for CYP2C8 using HepaRG (AID 2283483). An outline of the steps:
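HepaRG (human liver line), 48 h chemical exposure, 8-pt half-log series from 100 uM, 0.5% DMSO vehicle. Readout: CYP2C8 transcript by qRT-PCR, housekeeping-normalized. Bidirectional fit vs DMSO baseline.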

Read-out in test [17]: Bcl-2 (BAD) gene, BAD (gene 572)
The test can be described thus: LTEA_HepaRG_BAD: Life Technologies and Expression Analysis (LTEA) Assay for Bcl-2 (BAD) gene using HepaRG (AID 2283469). In short, it runs like this: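 HepaRG, 48 h exposure, 8-pt half-log curve from 100 uM in 0.5% DMSO, duplicates. Readout: TaqMan qRT-PCR for BAD mRNA, housekeeping-normalised (ACTB/GAPDH/POLR2A); gain or loss fitted against DMSO baseline.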

Activity calls are given as the source filed them. Rule for the calls: active = hit-call score of the fitted dose curve at least 0.9, where 1 is the maximum; inactive = score below 0.9.

Chain of Cytochrome P450 2C19 (Homo sapiens) (P33261 whole entry, looked up): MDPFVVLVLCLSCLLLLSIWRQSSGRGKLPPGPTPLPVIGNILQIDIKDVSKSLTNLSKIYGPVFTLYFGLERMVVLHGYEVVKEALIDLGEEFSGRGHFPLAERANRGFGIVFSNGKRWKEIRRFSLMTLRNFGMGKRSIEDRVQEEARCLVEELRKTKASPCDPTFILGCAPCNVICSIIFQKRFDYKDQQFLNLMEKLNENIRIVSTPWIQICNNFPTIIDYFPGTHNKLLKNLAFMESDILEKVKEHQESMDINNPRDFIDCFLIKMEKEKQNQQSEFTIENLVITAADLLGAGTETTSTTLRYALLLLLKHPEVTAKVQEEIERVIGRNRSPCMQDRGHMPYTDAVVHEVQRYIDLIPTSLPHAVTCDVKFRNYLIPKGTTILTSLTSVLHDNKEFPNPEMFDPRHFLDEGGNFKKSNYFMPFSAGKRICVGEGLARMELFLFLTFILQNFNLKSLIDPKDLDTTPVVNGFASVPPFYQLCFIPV
Chain of Broad substrate specificity ATP-binding cassette transporter ABCG2 (Homo sapiens) (Q9UNQ0 whole entry, looked up): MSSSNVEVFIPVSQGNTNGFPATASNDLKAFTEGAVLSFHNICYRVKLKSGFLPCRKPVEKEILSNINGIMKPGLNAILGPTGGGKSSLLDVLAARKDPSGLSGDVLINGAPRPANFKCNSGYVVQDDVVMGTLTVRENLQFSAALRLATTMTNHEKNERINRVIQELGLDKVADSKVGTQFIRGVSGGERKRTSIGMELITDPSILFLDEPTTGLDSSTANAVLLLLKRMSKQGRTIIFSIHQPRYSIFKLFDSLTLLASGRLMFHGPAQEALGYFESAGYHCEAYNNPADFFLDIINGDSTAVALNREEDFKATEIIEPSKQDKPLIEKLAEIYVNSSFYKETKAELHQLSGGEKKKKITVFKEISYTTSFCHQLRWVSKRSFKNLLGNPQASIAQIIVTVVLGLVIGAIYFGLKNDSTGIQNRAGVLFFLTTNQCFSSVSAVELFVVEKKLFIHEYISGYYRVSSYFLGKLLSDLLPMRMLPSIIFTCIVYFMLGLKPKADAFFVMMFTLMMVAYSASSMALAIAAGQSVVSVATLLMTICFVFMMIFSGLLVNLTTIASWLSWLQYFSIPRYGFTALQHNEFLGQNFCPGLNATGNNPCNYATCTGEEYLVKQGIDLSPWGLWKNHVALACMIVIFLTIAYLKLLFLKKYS
Chain of Apoptosis regulator Bcl-2 (Homo sapiens) (P10415 whole entry, looked up): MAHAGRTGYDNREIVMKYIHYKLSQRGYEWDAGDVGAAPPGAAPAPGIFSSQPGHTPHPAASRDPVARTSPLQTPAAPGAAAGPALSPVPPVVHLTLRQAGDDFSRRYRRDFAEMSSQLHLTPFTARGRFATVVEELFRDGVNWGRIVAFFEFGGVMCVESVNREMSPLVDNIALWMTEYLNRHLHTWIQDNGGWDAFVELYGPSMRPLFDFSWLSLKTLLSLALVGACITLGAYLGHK
Chain of Caspase-3 (Homo sapiens) (P42574 whole entry, looked up): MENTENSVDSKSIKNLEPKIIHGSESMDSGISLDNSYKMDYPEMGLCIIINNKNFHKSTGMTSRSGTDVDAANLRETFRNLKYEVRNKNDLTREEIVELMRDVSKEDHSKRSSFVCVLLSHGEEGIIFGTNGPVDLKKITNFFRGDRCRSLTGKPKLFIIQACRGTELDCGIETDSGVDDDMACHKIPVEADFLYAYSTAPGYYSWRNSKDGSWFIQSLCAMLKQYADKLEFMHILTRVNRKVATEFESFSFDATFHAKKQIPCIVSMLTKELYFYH

In the case of `Clc1ccccc1Cl`, the outcome in test [1], in test [2], in [3], in [4], in [5] and in [6] was inactive. Besides, the result (in test [7]; in [8]; with BCL2L11 (gene 10018); in test [9]; in test [10]; in test [11]) was inactive. Also, the outcome (with Caspase-3 (Homo sapiens); in test [12]; in test [13]; in test [14]; in test [15]; in test [16]) was inactive. Also, the molecule was called inactive with CYP2C8 (gene 1558).
As usually defined, the AC50 is the concentration at which the activity in the assay is half-maximal. For `Nc1ccc([N+](=O)[O-])cc1`, the molecule was classed as inactive in test [1], in test [2], in [3], in test [4], in test [5] and in [17]. Moreover, the molecule was classed as inactive (in test [6]; in [7]; in test [8]; with BCL2L11 (gene 10018); in test [9]; in [11]). Besides, the molecule was classed as inactive (in the test with Caspase-3 (Homo sapiens); in [14]; in test [16]; in the test with CYP2C8 (gene 1558)). For the same molecule, the AC50 in [13] is 39.3 µM (active).
Take `CCCCCCCCOC(=O)c1ccc(C(=O)OCCCCCCCC)c(C(=O)OCCCCCCCC)c1`: the outcome in test [1], in test [2], in [3], in [4], in [5] and in test [6] was inactive. For the same molecule, the call (in [7]; in test [8]; with BCL2L11 (gene 10018); in [9]; in test [10]; in [11]) was inactive. In addition, the call (in the test with Caspase-3 (Homo sapiens); in test [12]; in test [14]; in test [16]; with CYP2C8 (gene 1558)) was inactive. Moreover, in test [13], the concentration at half-maximal activity (AC50) was 50.5 µM (active).
Turning to `Nc1ccc(N=Nc2ccccc2)cc1`, the AC50 in test [1] is 13.2 µM (active); in test [2] it was 13 µM (active); in test [3], 13.3 µM (active); in [4] it was 14 µM (active); in test [6] it was 6.31 µM (active); in test [7], 10.7 µM (active). For the same molecule, the half-maximal activity concentration (AC50) in test [8] was 20.5 µM (active); with BCL2L11 (gene 10018), 17.6 µM (active); in test [9], 17.7 µM (active); in [11] it was 50 µM (active); in [13] it was 88.2 µM (active); in test [14], 17.3 µM (active). The half-maximal activity concentration (AC50) in [15] was 13.1 µM (active); in test [16], 14.4 µM (active); in the test with CYP2C8 (gene 1558) it was 17.3 µM (active). For the same molecule, the result (in [5]; in test [10]; with Caspase-3 (Homo sapiens)) was inactive.
